Measured values reported in PubChem BioAssay (EPA / NIEHS).
Inconclusive results are not listed. Calls of active or inactive are those of the source. The calls were made as follows, unless noted: active = hit-call score of the fitted dose curve at least 0.9, where 1 is the maximum; inactive = score below 0.9.

Key:
[1] = ATG_NFI_CIS: Attagene CIS-FACTORIAL HepG2 Assay for human Nuclear Factor I (NFI) (AID 2282989); conditions: HepG2 cis-regulatory reporter, NFI response element transcription; actives raise or lower the signal
In short: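 Transfected HepG2 liver cells, exposed 24 h, supplied total RNA for oligo(dT) reverse transcription and reporter-specific PCR. Labelled, HpaI-cut fragments were sized by capillary electrophoresis; DMSO set the baseline for bidirectional fitting.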

[2] = biological target: Myc proto-oncogene protein (Homo sapiens) (UniProt P01106); test: ATG_Myc_CIS: Attagene CIS-FACTORIAL HepG2 Assay for human Myelocytomatosis (Myc) Proto-Oncogene Transcription Factor (AID 2282990); conditions: HepG2, Attagene cis-reporter transcription factor activity; actives raise or lower the signal
In short: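 HepG2, transient MRTU transfection (cis promoters, endogenous TFs); 24 h dosing; TriZol RNA → oligo(dT) RT → PCR → 6-FAM primer extension → HpaI cut → CE. Bidirectional fit vs DMSO.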

[3] = ATG_NF_kB_CIS: Attagene CIS-FACTORIAL HepG2 Assay for human Nuclear Factor Kappa B (NF-kB) (AID 2282991); conditions: HepG2 Attagene cis-factorial NF-kB reporter mRNA; actives raise or lower the signal
In short: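 Fluorescence of labelled RT-PCR products separated by capillary electrophoresis gives reporter mRNA levels from transfected HepG2 cells exposed 24 h; values are fitted in both directions relative to DMSO.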

[4] = ATG_NRF2_ARE_CIS: Attagene CIS-FACTORIAL HepG2 Assay for human Nuclear Factor Erythroid 2 Related Factor 2 (NFR2) response to Antioxidant Response Elements (ARE) (AID 2282992); conditions: HepG2 Attagene ARE/NRF2 reporter, transcription factor activity; actives raise or lower the signal
In short: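 Cis-factorial assay: transfected HepG2 reporter library, 24 h dosing, mRNA readout via RT-PCR/CE; DMSO-referenced bidirectional analysis.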

[5] = ATG_Oct_MLP_CIS: Attagene CIS-FACTORIAL HepG2 Assay for human Octamer-Binding Transcription Factor (Oct) (AID 2282993); conditions: HepG2 Attagene cis-factorial Oct reporter, mRNA; actives raise or lower the signal
In short: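 Using HepG2 cells bearing transfected cis-reporter constructs, mRNA induction was read after 24 h by fluorescent RT-PCR and capillary electrophoresis, with DMSO defining baseline for gain- or loss-of-signal fits.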

[6] = biological target: Cellular tumor antigen p53 (Homo sapiens) (UniProt P04637); test: ATG_p53_CIS: Attagene CIS-FACTORIAL HepG2 Assay for human p53 Transcription Factor (AID 2282994); conditions: HepG2 p53 cis-element reporter, Attagene mRNA; actives raise or lower the signal
In short: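 Using HepG2 hepatoma cells carrying cis-acting multiplexed reporters, mRNA induction is detected after a 24 h exposure. Gain- and loss-of-signal responses are fitted relative to DMSO-treated cells.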

[7] = BSK_3C_TissueFactor: BioMAP Diversity Plus: 3C Assay for Tissue Factor Biomarker Activity (AID 2282997); conditions: BioMAP 3C HUVEC, tissue factor biomarker readout; actives raise or lower the signal
In short: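 Primary human umbilical vein endothelial cells in the 3C system were exposed to test chemical for 24 h, then Tissue Factor measured by ELISA. Activity was fitted bidirectionally against DMSO as negative control and baseline.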

[8] = BSK_3C_uPAR: BioMAP Diversity Plus: 3C Assay for Urokinase-type plasminogen activator receptor (uPAR) Biomarker Activity (AID 2282998); conditions: BioMAP 3C HUVEC, uPAR biomarker ELISA; actives raise or lower the signal
In short: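 In this endothelial cell-based assay, human umbilical vein primary cells were treated with chemicals and harvested at 24 h. uPAR was quantified using ELISA, with gains or losses fitted relative to DMSO controls.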

[9] = BSK_3C_VCAM1: BioMAP Diversity Plus: 3C Assay for Vascular cell adhesion molecule 1 (VCAM1) Biomarker Activity (AID 2282999); conditions: BioMAP 3C HUVEC, VCAM1 ELISA, cytokine-stimulated; actives raise or lower the signal
In short: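 Endothelial cells from human umbilical vein are treated with test chemical. At 24 h, VCAM-1 is measured by ELISA, and responses in either direction are fitted relative to DMSO.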

[10] = BSK_4H_Eotaxin3: BioMAP Diversity Plus: 4H Assay for Eotaxin 3 Biomarker Activity (AID 2283000); conditions: primary human endothelial cells (HUVEC); actives raise or lower the signal;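 as to outcome: CCL26 protein level quantified by ELISA in parallel with SRB cytotoxicity check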
In short: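 HUVEC, 24 h post-dose, ELISA for Eotaxin-3/CCL26. Gain or loss of signal fitted bidirectionally vs DMSO baseline.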

[11] = biological target: human Peroxisome Proliferator-activated Receptor alpha (PPARa), PPARA (gene 5465) (UniProt Q07869); test: ATG_PPARa_TRANS: Attagene TRANS-FACTORIAL HepG2 Assay for human Peroxisome Proliferator-activated Receptor alpha (PPARa) (AID 2283001; active = hit-call score of the fitted dose curve at least 0.9, where 1 is the maximum)
In short: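 Reporter transcripts from GAL4-UAS units in transfected HepG2 were quantified 24 h after dosing. Detection used reverse transcription, PCR, fluorescent primer extension and capillary electrophoresis, with DMSO as baseline.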

[12] = biological target: human Peroxisome Proliferator-activated Receptor delta (PPARd), PPARD (gene 5467) (UniProt Q03181); test: ATG_PPARd_TRANS: Attagene TRANS-FACTORIAL HepG2 Assay for human Peroxisome Proliferator-activated Receptor delta (PPARd) (AID 2283002; active = hit-call score of the fitted dose curve at least 0.9, where 1 is the maximum)
In short: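 Transient HepG2 transfection (multiple GAL4-UAS RTUs, chimeric receptor-Gal4); 24 h dosing; total RNA → oligo(dT) RT → PCR → 6-FAM primer extension → HpaI cut → CE. Positive direction vs DMSO.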

[13] = read-out: Intercellular Adhesion Molecule 1 (ICAM1), ICAM1 (gene 3383); test: BSK_3C_ICAM1: BioMAP Diversity Plus: 3C Assay for Intercellular Adhesion Molecule 1 (ICAM1) Biomarker Activity (AID 2283003); conditions: primary human endothelial cells (HUVEC); actives raise or lower the signal
In short: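 Human vascular endothelial primary cells, 3C conditions, 24 h treatment. ICAM-1 by ELISA.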

[14] = BSK_3C_Proliferation: Cell Proliferation Assessment in the BioMAP Diversity Plus: 3C Assay (AID 2283006); conditions: primary human endothelial cells (HUVEC);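 as to AC50: potency may reflect either rise or fall in cell number versus DMSO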
In short: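 Proliferation of human vascular endothelial primary cells after 48 h dosing, quantified as SRB-stained protein at 560 nm relative to DMSO.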

[15] = biological target: Peroxisome proliferator-activated receptor gamma (Homo sapiens) (UniProt P37231); test: ATG_PPARg_TRANS: Attagene TRANS-FACTORIAL HepG2 Assay for human Peroxisome Proliferator-activated Receptor-gamma (PPARg) (AID 2283007; active = hit-call score of the fitted dose curve at least 0.9, where 1 is the maximum)
In short: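 Twenty-four hours after chemical dosing of transiently transfected HepG2 cells, isolated RNA was converted to cDNA, reporter sequences amplified and 6-FAM-labelled, then HpaI-digested and analysed by capillary electrophoresis. Signal increase against DMSO was fitted.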

[16] = biological target: human RAR-related Orphan Receptor beta (RORb), RORB (gene 6096) (UniProt Q92753); test: ATG_RORb_TRANS: Attagene TRANS-FACTORIAL HepG2 Assay for human RAR-related Orphan Receptor beta (RORb) (AID 2283010; active = hit-call score of the fitted dose curve at least 0.9, where 1 is the maximum)
In short: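 In this TRANS-format test, human HepG2 cells express chimeric NR-Gal4 fusion proteins driving GAL4-UAS reporters. After 24 h dosing, reporter transcripts are measured by fluorescent RT-PCR/capillary electrophoresis, with DMSO as negative control.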

[17] = biological target: Nuclear receptor subfamily 1 group I member 2 (Homo sapiens) (UniProt O75469); test: ATG_PXR_TRANS: Attagene TRANS-FACTORIAL HepG2 Assay for human Pregnane X Receptor (PXR) (AID 2283008; active = hit-call score of the fitted dose curve at least 0.9, where 1 is the maximum)
In short: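 Fluorescence intensity of FAM-labelled, HpaI-digested reporter amplicons, separated by capillary electrophoresis, quantifies induction. HepG2 cells with PXR-Gal4 trans-reporter system were exposed 24 h; DMSO defines baseline.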

Chain of human Peroxisome Proliferator-activated Receptor alpha (PPARa), PPARA (gene 5465) (Q07869 whole entry, looked up, the tested form may be a part): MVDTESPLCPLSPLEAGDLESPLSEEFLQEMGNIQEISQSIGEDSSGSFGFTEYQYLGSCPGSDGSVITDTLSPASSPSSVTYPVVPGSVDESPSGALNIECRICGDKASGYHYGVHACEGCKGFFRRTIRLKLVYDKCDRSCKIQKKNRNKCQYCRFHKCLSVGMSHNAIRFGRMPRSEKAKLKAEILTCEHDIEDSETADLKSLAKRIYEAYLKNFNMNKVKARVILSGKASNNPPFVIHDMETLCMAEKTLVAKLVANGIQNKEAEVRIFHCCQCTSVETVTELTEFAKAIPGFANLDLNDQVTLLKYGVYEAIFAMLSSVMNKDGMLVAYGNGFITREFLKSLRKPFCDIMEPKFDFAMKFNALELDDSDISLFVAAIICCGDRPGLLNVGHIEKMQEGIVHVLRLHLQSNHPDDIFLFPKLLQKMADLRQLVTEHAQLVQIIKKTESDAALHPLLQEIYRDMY
Chain of human RAR-related Orphan Receptor beta (RORb), RORB (gene 6096) (Q92753 whole entry, looked up, the tested form may be a part): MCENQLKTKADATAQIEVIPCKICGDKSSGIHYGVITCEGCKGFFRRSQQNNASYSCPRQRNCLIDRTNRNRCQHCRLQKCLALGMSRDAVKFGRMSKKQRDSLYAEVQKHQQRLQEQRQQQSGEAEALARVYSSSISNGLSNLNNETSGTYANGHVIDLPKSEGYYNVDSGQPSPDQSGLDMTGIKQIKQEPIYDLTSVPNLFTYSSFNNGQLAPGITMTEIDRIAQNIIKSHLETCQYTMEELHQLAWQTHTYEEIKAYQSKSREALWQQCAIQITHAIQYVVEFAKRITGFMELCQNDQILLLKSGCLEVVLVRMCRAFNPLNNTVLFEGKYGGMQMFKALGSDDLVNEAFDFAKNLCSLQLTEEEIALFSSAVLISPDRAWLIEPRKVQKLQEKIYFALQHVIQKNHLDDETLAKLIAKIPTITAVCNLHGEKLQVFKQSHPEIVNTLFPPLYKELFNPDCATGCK
Chain of Peroxisome proliferator-activated receptor gamma (Homo sapiens) (P37231 whole entry, looked up): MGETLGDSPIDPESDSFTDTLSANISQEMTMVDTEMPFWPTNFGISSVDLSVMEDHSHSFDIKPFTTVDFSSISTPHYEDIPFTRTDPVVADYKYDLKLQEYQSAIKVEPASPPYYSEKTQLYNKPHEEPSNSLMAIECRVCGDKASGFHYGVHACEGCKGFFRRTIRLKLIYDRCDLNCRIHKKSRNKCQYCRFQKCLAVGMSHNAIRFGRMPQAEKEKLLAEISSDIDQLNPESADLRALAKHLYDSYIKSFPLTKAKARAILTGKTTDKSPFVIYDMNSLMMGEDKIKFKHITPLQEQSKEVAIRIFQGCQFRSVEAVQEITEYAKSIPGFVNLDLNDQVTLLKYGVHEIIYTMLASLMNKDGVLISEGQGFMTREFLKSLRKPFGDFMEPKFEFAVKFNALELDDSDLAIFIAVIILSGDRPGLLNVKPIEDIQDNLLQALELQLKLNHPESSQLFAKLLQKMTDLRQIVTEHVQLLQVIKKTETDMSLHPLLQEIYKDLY
Chain of Myc proto-oncogene protein (Homo sapiens) (P01106 whole entry, looked up): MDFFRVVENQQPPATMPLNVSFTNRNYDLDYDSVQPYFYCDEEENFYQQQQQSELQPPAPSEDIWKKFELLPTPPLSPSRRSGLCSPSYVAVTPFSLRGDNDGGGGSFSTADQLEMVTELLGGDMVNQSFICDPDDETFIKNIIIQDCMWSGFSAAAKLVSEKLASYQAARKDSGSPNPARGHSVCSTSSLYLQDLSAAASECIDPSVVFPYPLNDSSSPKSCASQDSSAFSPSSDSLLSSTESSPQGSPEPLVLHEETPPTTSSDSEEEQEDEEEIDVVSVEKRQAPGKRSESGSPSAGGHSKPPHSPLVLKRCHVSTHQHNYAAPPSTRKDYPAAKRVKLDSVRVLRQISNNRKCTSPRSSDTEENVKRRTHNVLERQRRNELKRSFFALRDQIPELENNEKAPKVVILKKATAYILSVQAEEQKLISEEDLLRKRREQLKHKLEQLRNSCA
Chain of Nuclear receptor subfamily 1 group I member 2 (Homo sapiens) (O75469 whole entry, looked up, the tested form may be a part): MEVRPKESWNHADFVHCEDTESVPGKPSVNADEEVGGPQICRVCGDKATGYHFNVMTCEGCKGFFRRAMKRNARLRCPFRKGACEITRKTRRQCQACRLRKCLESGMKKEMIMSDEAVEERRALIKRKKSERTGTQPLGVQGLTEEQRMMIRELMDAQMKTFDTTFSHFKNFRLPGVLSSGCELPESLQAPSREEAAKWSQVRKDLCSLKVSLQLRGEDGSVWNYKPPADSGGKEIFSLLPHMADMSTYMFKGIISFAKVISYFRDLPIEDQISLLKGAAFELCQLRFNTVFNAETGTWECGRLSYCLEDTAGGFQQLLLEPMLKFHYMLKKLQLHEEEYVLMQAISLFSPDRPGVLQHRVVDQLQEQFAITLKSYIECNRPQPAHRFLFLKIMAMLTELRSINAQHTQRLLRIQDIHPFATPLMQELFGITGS
Chain of Cellular tumor antigen p53 (Homo sapiens) (P04637 whole entry, looked up): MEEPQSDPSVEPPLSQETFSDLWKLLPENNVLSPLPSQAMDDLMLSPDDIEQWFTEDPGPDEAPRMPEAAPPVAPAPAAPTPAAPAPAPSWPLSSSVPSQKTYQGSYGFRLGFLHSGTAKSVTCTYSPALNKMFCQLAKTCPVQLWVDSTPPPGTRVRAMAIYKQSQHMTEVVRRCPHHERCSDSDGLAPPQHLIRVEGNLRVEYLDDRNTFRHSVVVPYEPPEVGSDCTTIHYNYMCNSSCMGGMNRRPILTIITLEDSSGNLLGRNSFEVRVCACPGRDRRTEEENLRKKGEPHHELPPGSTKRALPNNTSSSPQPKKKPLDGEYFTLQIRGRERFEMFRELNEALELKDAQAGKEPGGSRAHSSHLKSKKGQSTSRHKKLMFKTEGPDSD
Chain of human Peroxisome Proliferator-activated Receptor delta (PPARd), PPARD (gene 5467) (Q03181 whole entry, looked up, the tested form may be a part): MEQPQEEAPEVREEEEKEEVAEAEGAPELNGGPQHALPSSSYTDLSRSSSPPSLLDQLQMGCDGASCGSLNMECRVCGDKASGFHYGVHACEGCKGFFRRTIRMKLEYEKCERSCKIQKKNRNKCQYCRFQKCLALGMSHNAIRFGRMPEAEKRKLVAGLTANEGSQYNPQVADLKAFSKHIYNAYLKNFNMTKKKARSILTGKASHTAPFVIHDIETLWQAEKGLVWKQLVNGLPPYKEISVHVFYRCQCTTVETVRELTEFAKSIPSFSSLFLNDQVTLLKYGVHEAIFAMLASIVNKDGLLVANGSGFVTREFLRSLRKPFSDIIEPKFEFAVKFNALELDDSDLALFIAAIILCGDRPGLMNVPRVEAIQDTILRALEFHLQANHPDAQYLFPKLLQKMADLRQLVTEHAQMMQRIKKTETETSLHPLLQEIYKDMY

SMILES: NCCNCCN
- outcome [1]: inactive
- outcome [2]: inactive
- outcome [3]: inactive
- outcome [4]: inactive
- outcome [5]: inactive
- outcome [6]: inactive
- outcome [7]: inactive
- outcome [8]: inactive
- outcome [9]: inactive
- outcome [10]: inactive
- outcome [11]: inactive
- outcome [12]: inactive
- outcome [13]: inactive
- outcome [14]: inactive
- outcome [15]: inactive
- outcome [16]: inactive

SMILES: BrC1CCC(Br)C(Br)CCC(Br)C(Br)CCC1Br (stereo not given)
- AC50 [1]: 46 µM (active)
- outcome [2]: inactive
- outcome [3]: inactive
- AC50 [4]: 23.1 µM (active)
- AC50 [5]: 58.6 µM (active)
- outcome [6]: inactive
- outcome [7]: inactive
- AC50 [8]: 3.22 µM (active)
- AC50 [9]: 4.6 µM (active)
- AC50 [10]: 3.25 µM (active)
- outcome [13]: inactive
- AC50 [14]: 4.72 µM (active)
- outcome [15]: inactive
- AC50 [17]: 2.86 µM (active)
- outcome [16]: inactive

SMILES: OCCOCCOCCOCCO
- outcome [1]: inactive
- outcome [2]: inactive
- outcome [3]: inactive
- outcome [4]: inactive
- outcome [5]: inactive
- outcome [6]: inactive
- outcome [11]: inactive

SMILES: CC(C)c1cccc(O)c1
- outcome [1]: inactive
- outcome [2]: inactive
- outcome [3]: inactive
- outcome [4]: inactive
- outcome [5]: inactive
- outcome [6]: inactive
- outcome [11]: inactive
- outcome [12]: inactive
- outcome [15]: inactive
- outcome [17]: inactive

SMILES: C[C@H]1C[C@@H]2[C@H]([C@@H](O)C[C@@]3(C)[C@H]2CC[C@]3(O)C(=O)CO)[C@@]2(C)C=CC(=O)C=C12
- outcome [1]: inactive
- outcome [2]: inactive
- outcome [3]: inactive
- AC50 [4]: 26.7 µM (active)
- outcome [5]: inactive
- outcome [6]: inactive
- outcome [7]: inactive
- outcome [8]: inactive
- outcome [9]: inactive
- outcome [10]: inactive
- outcome [11]: inactive
- outcome [12]: inactive
- outcome [13]: inactive
- outcome [14]: inactive
- outcome [17]: inactive

SMILES: C=C(C)C(=O)O[C@H]1C[C@@H]2CC[C@@]1(C)C2(C)C
- outcome [1]: inactive
- outcome [2]: inactive
- outcome [3]: inactive
- AC50 [4]: 72.1 µM (active)
- outcome [5]: inactive
- AC50 [6]: 145 µM (active)
- AC50 [7]: 12.2 µM (active)
- AC50 [8]: 13.5 µM (active)
- AC50 [9]: 26.6 µM (active)
- AC50 [10]: 9.05 µM (active)
- outcome [11]: inactive
- outcome [12]: inactive
- AC50 [13]: 28.8 µM (active)
- AC50 [14]: 8.38 µM (active)
- outcome [15]: inactive
- outcome [16]: inactive

SMILES: C=CCOc1nc(OCC=C)nc(OCC=C)n1
- outcome [1]: inactive
- outcome [2]: inactive
- outcome [3]: inactive
- outcome [4]: inactive
- outcome [5]: inactive
- outcome [6]: inactive
- outcome [11]: inactive
- outcome [12]: inactive
- AC50 [15]: 61.4 µM (active)
- AC50 [17]: 14.9 µM (active)

SMILES: Nc1ccc(S(=O)(=O)O)c(N)c1
- outcome [1]: inactive
- outcome [2]: inactive
- outcome [3]: inactive
- outcome [4]: inactive
- outcome [5]: inactive
- outcome [6]: inactive
- outcome [11]: inactive

SMILES: CCCCCCCCC
- outcome [1]: inactive
- outcome [2]: inactive
- outcome [3]: inactive
- outcome [4]: inactive
- outcome [5]: inactive
- outcome [6]: inactive
- outcome [11]: inactive
- outcome [12]: inactive
- outcome [15]: inactive

SMILES: CNCCCC12CCC(c3ccccc31)c1ccccc12
- AC50 [1]: 11.1 µM (active)
- outcome [2]: inactive
- outcome [3]: inactive
- outcome [4]: inactive
- AC50 [5]: 15.4 µM (active)
- AC50 [6]: 16 µM (active)
- outcome [11]: inactive
- outcome [12]: inactive
- outcome [15]: inactive
- outcome [17]: inactive
